Reference: PubChem BioAssay
Calls of active or inactive are those of the source.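 How the source made its calls, unless noted: active means inhibition of the reporter signal at or above 50%; inactive means inhibition below 50%.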

Legend:
[1] = inhibitors of TNFa-induced NFkB p65 translocation, primary screen, imaging, HUVEC, MLSMR starter and 10KST1 sets (AID 438;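 active means inhibition above 20% together with a positive visual image hit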;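 further: compound added about 3h40 before a 20 min TNFalpha stimulation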;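 on inhibition: signal is the nuclear over cytoplasmic p65 intensity ratio per well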); conditions: HUVEC TNFa-induced p65 nuclear translocation; cell count: measured here: nuclei count (cytotoxicity indicator), at 2.08 µM; inhibition: at 2 µM, stronger effect = higher value, 0% TNFa-plus-vehicle, 100% no-TNFa wells
[2] = reduction of polyQ htt aggregates in cells – imaging, exon1htt(103Q)mCFP cells, high-content imaging, primary screen (AID 483;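 active means visual image review flags a hit and inhibition of aggregation exceeds 20%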;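 further: compound exposure lasted 3 days before fixation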;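 on nuclei count: percent of the per-plate median nuclei count of sample wells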); conditions: exon1htt(103Q)mCFP cell line, aggregate imaging, at 2 µM; inhibition of aggregation: stronger effect = higher value; nuclei count: measured here: cell count, toxicity
[3] = endothelial E-selectin expression blockers – imaging, HUVEC, immunofluorescence, MLSMR starter and 10KST1 sets, primary screen (AID 487;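 active means visually confirmed hit in the image check and inhibition above 20%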;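 on inhibition: signal is fraction of cell area covered by stained E-selectin grains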;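 on nuclei count: 100% = median nuclei count of all wells on the same plate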); conditions: HUVEC TNFalpha-induced E-selectin immunofluorescence imaging, at 2 µM; inhibition: stronger effect = higher value; nuclei count: measured here: cell number, toxicity
[4] = target: Voltage-gated potassium channel subunit beta-2 (Rattus norvegicus) (UniProt P62483); experiment: inhibitors of rat Kvbeta2 reductase activity – biochemical, NADPH fluorescence, primary screen (AID 622;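 active means fluorescence slope higher than the sample average by over 3 SD, cut at about -0.22 in these data, passing the limit was not always enough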;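 further: slope of raw intensity against log time taken from 70 to 1610 s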); conditions: recombinant KvBeta, 4-cyanobenzaldehyde reduction, at 10 µM, stronger effect = higher value
Sequence of Voltage-gated potassium channel subunit beta-2 (Rattus norvegicus) (P62483 whole entry, looked up): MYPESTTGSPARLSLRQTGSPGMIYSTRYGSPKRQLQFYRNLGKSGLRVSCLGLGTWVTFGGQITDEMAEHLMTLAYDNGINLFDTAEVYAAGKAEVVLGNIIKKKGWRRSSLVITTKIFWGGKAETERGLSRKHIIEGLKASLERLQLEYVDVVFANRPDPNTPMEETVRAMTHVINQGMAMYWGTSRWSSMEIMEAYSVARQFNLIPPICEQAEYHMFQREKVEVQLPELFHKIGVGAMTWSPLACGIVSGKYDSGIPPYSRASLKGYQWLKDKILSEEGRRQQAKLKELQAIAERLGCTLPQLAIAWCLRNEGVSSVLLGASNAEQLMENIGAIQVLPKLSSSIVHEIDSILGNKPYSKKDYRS

[5] = target: Voltage-gated potassium channel subunit beta-2 (Rattus norvegicus) (UniProt P62483); experiment: enhancers of rat Kvbeta2 NADPH turnover – biochemical, NADPH fluorescence, primary screen (AID 623;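 active means NADPH fluorescence slope more negative than the mean of all samples by about 3 SD, 99.7% confidence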;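 further: fluorescence intensity change per second fitted from 20 to 320 s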); conditions: Recombinant KvBeta, NADPH fluorescence decrease slope, 10 min; at 10 µM; stronger effect = lower value
[6] = target: Alpha-2C adrenergic receptor (Homo sapiens) (UniProt P18825); experiment: compounds altering alpha2C-coupled GIRK flux – cell-based, HEK293 alpha2C/GIRK1/2, thallium flux, primary screen (AID 624;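 active means fluorescence slope after compound addition differing from the mean of all screened samples at 99.7% confidence, in either direction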;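 further: slope of fluorescence ratio to pre-addition baseline per second over 15 to 24 s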); conditions: thallium flux BTC fluorescence, at 10 µM, actives lie on both sides
Sequence of Alpha-2C adrenergic receptor (Homo sapiens) (P18825 whole entry, looked up): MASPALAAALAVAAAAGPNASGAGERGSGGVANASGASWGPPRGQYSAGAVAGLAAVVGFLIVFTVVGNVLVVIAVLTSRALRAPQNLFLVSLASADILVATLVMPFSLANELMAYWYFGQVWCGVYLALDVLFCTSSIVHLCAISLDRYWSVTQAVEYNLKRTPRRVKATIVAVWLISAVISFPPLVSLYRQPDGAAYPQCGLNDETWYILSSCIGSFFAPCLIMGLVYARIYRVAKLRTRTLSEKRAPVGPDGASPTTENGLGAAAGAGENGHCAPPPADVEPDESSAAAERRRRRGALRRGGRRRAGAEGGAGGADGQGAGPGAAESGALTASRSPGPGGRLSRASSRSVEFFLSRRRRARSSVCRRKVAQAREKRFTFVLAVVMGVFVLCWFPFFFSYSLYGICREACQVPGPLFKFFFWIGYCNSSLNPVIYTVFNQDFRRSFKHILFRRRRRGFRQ

[7] = blockers of RIG-like receptor reporter activation – cell-based, Sendai virus stimulus, luciferase, 10K MLSCN set, TLR/RLR signaling modifier project, primary screen (AID 602276;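 active means inhibition at or above 50% at 10 µM; inactive means inhibition below 50%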;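 further: firefly luciferase from ISG56 promoter only with Renilla not read in this screen; 0% = Sendai virus plus DMSO and 100% = medium plus DMSO without virus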); conditions: HEK293 RL24 IRF3 luciferase reporter, at 10 µM, stronger effect = higher value
[8] = TLR3 IRF3 reporter activation blockers – cell-based, poly I:C stimulus, luciferase, 10K MLSCN set, primary screen (AID 602277); conditions: HEK293-TLR3 RL24 IRF3 luciferase reporter, at 10 µM, stronger effect = higher value

| SMILES | cell count [1] | inhibition [1] | inhibition of aggregation [2] | nuclei count [2] | inhibition [3] | nuclei count [3] | fluorescence slope [4] | NADPH fluorescence slope [5] | slope [6] | inhibition [7] | inhibition [8] |
| --- | --- | --- | --- | --- | --- | --- | --- | --- | --- | --- | --- |
| O=C(CSc1oc(-c2ccco2)nc1S(=O)(=O)c1ccccc1)NCC1CCCO1 (centres undefined) | 497 | -13.9% (inactive) | 7.5% (inactive) | 98.6% | -95% (inactive) | 174% | -0.492 (inactive) | -4.8e-05 (inactive) | 0.00481 (inactive) | 9.95% (inactive) | 20.2% (inactive) |
| COc1ccc(OC)c(NC(=O)CSc2nnc(Cc3cccn3C)n2-c2ccc(F)cc2)c1 | 671 | -3.4% (inactive) | 14.8% (inactive) | 86.6% | -40.2% (inactive) | 106% | -0.609 (inactive) | 1.6e-05 (inactive) | 0.00527 (inactive) | 19.4% (inactive) | 30.1% (inactive) |
| C=CCn1c(=O)n(CCOC)c(=O)c2sc3ccccc3c21 | 733 | -3.4% (inactive) | -12% (inactive) | 87.6% | -34% (inactive) | 102% | -0.566 (inactive) | -3.7e-05 (inactive) | 0.00805 (inactive) | -6.44% (inactive) | 51% (active) |
| CC1CCCN(C(=O)CN2C(=O)c3ccccc3C2=O)C1 (centres undefined) | 432 | 4.9% (inactive) | 15.5% (inactive) | 136% | -27.3% (inactive) | 102% | -0.272 (inactive) | -3.7e-05 (inactive) | 0.00658 (inactive) | 14.5% (inactive) | 20.6% (inactive) |
| O=C(CN(C(=O)CCNC(=O)c1ccco1)c1ccccc1)NC1CCCC1 | 311 | -7.8% (inactive) | 27.1% (inactive) | 93.4% | -61.7% (inactive) | 113% | -0.542 (inactive) | 2.6e-05 (inactive) | 0.00484 (inactive) | -10.7% (inactive) | -6.31% (inactive) |
| O=C(CCn1c(=O)oc2ccccc21)N1CCCCCC1 | 776 | -23.3% (inactive) | -23.8% (inactive) | 123% | -26.2% (inactive) | 123% | -0.316 (inactive) | -5.9e-05 (inactive) | 0.00656 (inactive) | -8.11% (inactive) | -6.91% (inactive) |
| O=[n+]1c2c(n([O-])c3c1CCCC3)CCCC2 | 658 | 5.8% (inactive) | -17.7% (inactive) | 109% | 54.7% (inactive) | 75.8% | -0.399 (inactive) | -6.5e-05 (inactive) | 0.00619 (inactive) | 11.8% (inactive) | 24% (inactive) |
| Cc1cc(N2CCC3(CC2)OCCO3)n2nc(C)c(-c3ccc(Cl)cc3)c2n1 | 495 | -19.7% (inactive) | -48.2% (inactive) | 61.2% | -11.4% (inactive) | 94.7% | -0.544 (inactive) | 7.5e-07 (inactive) | 0.00741 (inactive) | 12.3% (inactive) | 12.1% (inactive) |
| O=C(Nc1cccnc1)c1cccc(NC(=O)c2ccco2)c1 | 350 | 1.5% (inactive) | -3.4% (inactive) | 104% | 13.4% (inactive) | 115% | -0.446 (inactive) | 6.3e-05 (inactive) | 0.00622 (inactive) | 16.9% (inactive) | 22.4% (inactive) |
| CN(Cc1nc(-c2ccncc2)no1)S(=O)(=O)c1ccc(Cl)cc1 | 601 | -6.4% (inactive) | -0.9% (inactive) | 88.3% | 1% (inactive) | 94.8% | -0.543 (inactive) | 6.1e-06 (inactive) | 0.00478 (inactive) | -18.2% (inactive) | -26.6% (inactive) |
| COc1ccc(-c2nnc(-c3cccs3)o2)cc1OC | 384 | -0.2% (inactive) | 6.2% (inactive) | 99% | 67.8% (active) | 94.7% | -0.343 (inactive) | 3e-05 (inactive) | 0.00689 (inactive) | -76.7% (inactive) | -170% (inactive) |
| Fc1cccc(NCc2cn3ccccc3n2)c1 | 664 | -8% (inactive) | -73.5% (inactive) | 91.8% | -64.2% (inactive) | 120% | -0.209 (inactive) | -1.6e-05 (inactive) | 0.00555 (inactive) | -1.05% (inactive) | -62.5% (inactive) |
| Cc1ccc(NC(=O)c2cc(-c3ccc(C)o3)nc3ccccc23)nc1 | 414 | 6.3% (inactive) | -7.9% (inactive) | 113% | 21.6% (inactive) | 106% | -0.12 (active) | 9.6e-06 (inactive) | 0.00591 (inactive) | -2.84% (inactive) | -17% (inactive) |
| Cc1cc(=O)[nH]c(=S)n1-c1ccccc1 | 656 | 7.7% (inactive) | 5.6% (inactive) | 103% | 23.3% (inactive) | 103% | -0.564 (inactive) | -3e-05 (inactive) | 0.00585 (inactive) | 15.3% (inactive) | 23.5% (inactive) |
